COUP-TFII inh = NR2F2 (human) inhibition, primary screen. P24468. HEK293T NGFI-A luciferase reporter, luminescence. inhibition, % at 8.6 µM. 370,000 tested, 0.7% active;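 active means inhibition above a per-plate cutoff, mean inhibition of test wells between control levels plus 3 SD, cut at about 38% in these data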;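 further: cells cotransfected with COUP-TFII expression vector driving the NGFI-A reporter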
NR5A2 inv ag = suppresses constitutive activity of human LRH-1 | HEK293T StAR-luciferase reporter, LRH-1 transfected, 24 h | inhibition, % at 3.6 µM | 360,000 tested, 0.13% active;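 active means inhibition above the mean inhibition of all tested compounds plus 3 SD, cut at about 73% in these data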
SRC2 inh = inhibits human steroid receptor coactivator 2; Q15596; HEK293 GAL4-SRC2 luciferase reporter, luminescence; inhibition, % at 9 µM; 370,000 tested, 0.17% active; AID 651957;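 active means inhibition above the mean inhibition of all tested compounds plus 3 SD, set per campaign, cut at about 52% in these data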
SRC1 inh = human NCOA1 inhibition; Q15788; HEK293 GAL4-SRC1 luciferase reporter, luminescence; inhibition, % at 3.6 µM; 360,000 tested, 0.12% active; AID 588354;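 active means inhibition above the campaign mean plus 3 SD, with each screening campaign given its own cutoff, cut at about 60% in these data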
NCOA3 inh = inhibits human SRC3 coactivator; Q9Y6Q9; HEK293 GAL4-SRC3 luciferase reporter, luminescence; inhibition, % at 3.6 µM; 360,000 tested, 0.17% active; AID 588352;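 active means inhibition above a per-campaign cutoff, the mean of all compounds plus 3 SD, cut at about 60% in these data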;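 further: higher means less SRC3-driven luciferase light from the GAL4 reporter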
Gal4-VP16 ctr = inhibits VP16 reporter, flagging COUP-TFII antagonist hits; inhibition, % at 8.5 µM; shares compounds with COUP-TFII inh; 2,500 tested, 25% active; AID 687007; HEK293 Gal4-VP16 luciferase reporter, luminescence; in the data active means inhibition above about 13%
NR2F2 inh conf = COUP-TFII (NR2F2) inhibition, confirmation assay; shares compounds with COUP-TFII inh; HEK293 NGFI-A luciferase reporter, luminescence; inhibition, % at 8.5 µM; 2,500 tested, 45% active; AID 687008;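 active means mean inhibition over three repeats above a set limit taken from the earlier primary screen, cut at about 38% in these data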
Of the large screens only hits and unclear results are named; the others gave an inactive call (follow-up assays come after a bar, where shown). Rows were chosen to be rich in hits. Some 0.83% of all compounds tested hit in one or more screens of this group.

O=C1CCCCCN1C(=O)c1ccccc1	none
Cc1cc(C)nc(NC(N)=NCCc2c[nH]c3ccccc23)n1	COUP-TFII inh 39.6 | Gal4-VP16 ctr inactive | NR2F2 inh conf inactive
O=C(CCN1C(=O)/C(=C/c2ccccc2Cl)SC1=S)Nc1ccccn1	none
Cc1ccc(N2C(N)=C(C#N)C3(C(=O)N(C)c4ccccc43)C3=C2CC(C)(C)CC3=O)cc1Cl (stereo unspecified)	none
CCn1c2c(c(=N)c3c1CCC3)CCC2	none
COCCNc1nc(NCc2cccc(OC)c2)c2sccc2n1	none
Cc1cc(C(=O)NN=Cc2cccc(O)c2)n[nH]1	none (no result: NR5A2 inv ag, SRC1 inh, NCOA3 inh)
O=C(NCc1ccco1)OC1CCC12CCC(c1ccccc1)CC2 (stereo unspecified)	none (no result: NR5A2 inv ag, SRC2 inh, SRC1 inh, NCOA3 inh)
Cc1cccc(OCCC(=O)Nc2ccc(C)c(S(=O)(=O)N3CCCCC3)c2)c1	COUP-TFII inh 38 | Gal4-VP16 ctr inactive | NR2F2 inh conf inactive
Cc1cc(OCC(=O)Nc2ccncc2)cc(C)c1Br	COUP-TFII inh 58 | Gal4-VP16 ctr inactive | NR2F2 inh conf inactive
CC(=O)N1CCCN(C(=O)CN2C(=O)CC(C)(C)S(=O)(=O)c3ccccc32)CC1	none (no result: NR5A2 inv ag, SRC1 inh, NCOA3 inh)
Cc1nc2ccccc2c2c1CC(C(C)(Cl)Br)O2 (stereo unspecified)	COUP-TFII inh 54 | Gal4-VP16 ctr inactive | NR2F2 inh conf 56
Cc1ccc(C(C)C)c(OCc2ccc(C(=O)N/N=C/c3ccc(O)c(O)c3)cc2)c1	COUP-TFII inh 44 | Gal4-VP16 ctr 19 | NR2F2 inh conf inactive
O=C(O)c1ccc(N=N/C(=N\Nc2ccc(C(=O)O)cc2)c2ccccc2)cc1	none
CN(C)S(=O)(=O)N1CCC(Oc2cccc(C(=O)NCCC3=CCCCC3)c2)CC1	COUP-TFII inh 56 | Gal4-VP16 ctr inactive | NR2F2 inh conf inactive
COC(=O)CCCNC(=O)CCc1nnc(-c2ccc(-c3ccccc3)cc2)o1	COUP-TFII inh 52, SRC2 inh 57 | Gal4-VP16 ctr inactive | NR2F2 inh conf inactive
COc1ccc(C)cc1NS(=O)(=O)c1ccc(NC(=O)CN(c2cc([N+](=O)[O-])ccc2C)S(C)(=O)=O)cc1	none
Cc1ccc(S(=O)(=O)NCc2ccncc2)cc1C	COUP-TFII inh 60 | Gal4-VP16 ctr 15 | NR2F2 inh conf 57
COc1ccc(S[C@]2(C(=O)NCCc3ccccc3)CC(=O)N[C@@H]2c2ccc(OC)cc2)cc1	none (no result: NR5A2 inv ag, SRC1 inh, NCOA3 inh)
O=C(C1CCCN1S(=O)(=O)c1ccc(Cl)s1)N1CCN(c2ccccc2)CC1 (stereo unspecified)	none (no result: NR5A2 inv ag, SRC1 inh, NCOA3 inh)
COC(=O)[C@]12C[C@H](CC(=O)NCC3CCCCC3)C(=O)N(Cc3ccco3)C1=C[C@H](C(C)C)O[C@@H]2C1CC1	none (no result: NR5A2 inv ag, SRC1 inh, NCOA3 inh)
O=C(OCc1ccccc1)[C@H](Cc1ccccc1)NC(=O)[C@@H]1CC=C[C@@H]2CCN(Cc3ccccc3)C(=O)[C@@H]21	none (no result: NR5A2 inv ag, SRC2 inh, SRC1 inh, NCOA3 inh)
O=C(COc1ccc2ccccc2c1Br)Nc1ccncc1	COUP-TFII inh 51 | Gal4-VP16 ctr inactive | NR2F2 inh conf inactive
CC(=O)N(/N=C1\Sc2ccccc2C1=O)c1ccc(C)cc1C	COUP-TFII inh 64, NCOA3 inh 64 | Gal4-VP16 ctr 24 | NR2F2 inh conf 76
COC(=O)C1CN(CC(C)C)CCS(=O)(=O)N1Cc1ccc(OC)cc1 (stereo unspecified)	none (no result: NR5A2 inv ag, SRC1 inh, NCOA3 inh)
Cn1cc(/C=C/c2cc[n+](C)cc2)c2cc(F)ccc21	none (no result: COUP-TFII inh, SRC2 inh)
Cc1nc(N2CCN(c3ccccn3)CC2)c2c(C)c(C(=O)Nc3c(C)cc(Br)cc3C)sc2n1	none
COc1ccc([N+](=O)[O-])cc1NC(=S)NC(NC(=O)C(c1ccccc1)c1ccccc1)C(Cl)(Cl)Cl (stereo unspecified)	COUP-TFII inh 40.6 | Gal4-VP16 ctr inactive | NR2F2 inh conf inactive
Cc1ccc(C(=O)O/N=C(\N)c2ccccn2)cc1	COUP-TFII inh 57, SRC2 inh 57 | Gal4-VP16 ctr inactive | NR2F2 inh conf inactive
Cc1cc(-c2ccc(C)c(S(=O)(=O)NCCCN3CCN(c4ccccc4)CC3)c2)on1	COUP-TFII inh 61.9 | Gal4-VP16 ctr inactive | NR2F2 inh conf inactive
COc1ccc(S(=O)(=O)NCc2cccnc2)cc1Br	COUP-TFII inh 48 | Gal4-VP16 ctr inactive | NR2F2 inh conf 39
O=S(=O)(c1ccc(-c2csc(Nc3ccc(Br)cc3)n2)cc1)N1CCCC1	none
O=C(Nc1ccc(Oc2ccccc2)cc1)c1cnc2n(c1=O)CCS2	COUP-TFII inh 43 | Gal4-VP16 ctr inactive | NR2F2 inh conf 38
N#CCCCc1cn(-c2cccc(-c3noc4c3C(=O)N(CC(=O)N3CCOCC3)CC4)c2)nn1	none (no result: NR5A2 inv ag, SRC1 inh, NCOA3 inh)
C=C1C(=O)O[C@H]2C[C@H]1[C@@H](OC(C)=O)C/C(C)=C/CC/C(C)=C\CC[C@]2(C)O	COUP-TFII inh 40, NCOA3 inh 72 | Gal4-VP16 ctr 32 | NR2F2 inh conf 38
Cc1nn(C)c(C)c1/C=C(/C(=O)C(C)(C)C)n1cncn1	none
CCNC(=O)C1(C)CCCN(C(=O)c2ccc3c(c2)C(C)(C)CCC3(C)C)C1 (stereo unspecified)	COUP-TFII inh 39 | Gal4-VP16 ctr inactive | NR2F2 inh conf inactive
COC(=O)[C@]12C[C@H](CC(=O)N3CCN(C(=O)c4ccco4)CC3)C(=O)N(Cc3cccc4ccccc34)C1=C[C@H](C(C)C)O[C@@H]2C1CC1	none (no result: NR5A2 inv ag, SRC1 inh, NCOA3 inh)
Cc1cc(NC(=O)CS(=O)(=O)c2cn(Cc3cccc(Br)c3)c3ccccc23)no1	COUP-TFII inh 47 | Gal4-VP16 ctr inactive | NR2F2 inh conf inactive
S=C(Nc1cc(Cl)cc(Cl)c1)NC(c1ccccc1)c1ccccc1	COUP-TFII inh 57 (no result: NR5A2 inv ag, SRC2 inh, SRC1 inh, NCOA3 inh) | Gal4-VP16 ctr inactive | NR2F2 inh conf inactive
CCOC(=O)c1cc(-c2ccc(C)cc2)n(CCC(=O)N2CCN(c3ccccn3)CC2)c1C	COUP-TFII inh 38.7 | Gal4-VP16 ctr inactive | NR2F2 inh conf inactive
Cc1cc(C(=O)COc2cccnc2[N+](=O)[O-])c(C)n1-c1ccccc1F	COUP-TFII inh 48 | Gal4-VP16 ctr inactive | NR2F2 inh conf inactive
COc1cccc(CN(C)C(=O)c2cccc(S(=O)(=O)N3CCN(c4ccccc4)CC3)c2)c1	none
COc1ccc(CC(=O)Nc2cccc(S(=O)(=O)N3CCOCC3)c2)cc1OC	COUP-TFII inh 47 | Gal4-VP16 ctr inactive | NR2F2 inh conf inactive
COC(=O)[C@]12C[C@H](CC(=O)NCCCN3CCCC3=O)C(=O)N(CCc3ccc(OC)c(OC)c3)C1=C[C@H](C(C)(C)C)O[C@@H]2C	none (no result: NR5A2 inv ag, SRC1 inh, NCOA3 inh)
Cc1cc(C(=O)CSc2nc(N)cc(=O)[nH]2)c(C)n1-c1ccc(OC(F)F)cc1	COUP-TFII inh 53 | Gal4-VP16 ctr inactive | NR2F2 inh conf 54
